Measured values as given in publication PMC4336329 (PLoS ONE, 2015).
In all, about 310,000 compounds went through this assay and about 2,200 (0.71%) showed an effect of 50% or more. The effect is printed as a negative number. The full list was thinned out, with strong results kept by preference.

target: human ether-à-go-go-related gene (hERG) potassium channel (human, UniProt Q12809); assay: primary screen, population patch clamp on CHO cells stably expressing hERG; higher = less effect of the substance
Sequence (Q12809 whole entry, looked up): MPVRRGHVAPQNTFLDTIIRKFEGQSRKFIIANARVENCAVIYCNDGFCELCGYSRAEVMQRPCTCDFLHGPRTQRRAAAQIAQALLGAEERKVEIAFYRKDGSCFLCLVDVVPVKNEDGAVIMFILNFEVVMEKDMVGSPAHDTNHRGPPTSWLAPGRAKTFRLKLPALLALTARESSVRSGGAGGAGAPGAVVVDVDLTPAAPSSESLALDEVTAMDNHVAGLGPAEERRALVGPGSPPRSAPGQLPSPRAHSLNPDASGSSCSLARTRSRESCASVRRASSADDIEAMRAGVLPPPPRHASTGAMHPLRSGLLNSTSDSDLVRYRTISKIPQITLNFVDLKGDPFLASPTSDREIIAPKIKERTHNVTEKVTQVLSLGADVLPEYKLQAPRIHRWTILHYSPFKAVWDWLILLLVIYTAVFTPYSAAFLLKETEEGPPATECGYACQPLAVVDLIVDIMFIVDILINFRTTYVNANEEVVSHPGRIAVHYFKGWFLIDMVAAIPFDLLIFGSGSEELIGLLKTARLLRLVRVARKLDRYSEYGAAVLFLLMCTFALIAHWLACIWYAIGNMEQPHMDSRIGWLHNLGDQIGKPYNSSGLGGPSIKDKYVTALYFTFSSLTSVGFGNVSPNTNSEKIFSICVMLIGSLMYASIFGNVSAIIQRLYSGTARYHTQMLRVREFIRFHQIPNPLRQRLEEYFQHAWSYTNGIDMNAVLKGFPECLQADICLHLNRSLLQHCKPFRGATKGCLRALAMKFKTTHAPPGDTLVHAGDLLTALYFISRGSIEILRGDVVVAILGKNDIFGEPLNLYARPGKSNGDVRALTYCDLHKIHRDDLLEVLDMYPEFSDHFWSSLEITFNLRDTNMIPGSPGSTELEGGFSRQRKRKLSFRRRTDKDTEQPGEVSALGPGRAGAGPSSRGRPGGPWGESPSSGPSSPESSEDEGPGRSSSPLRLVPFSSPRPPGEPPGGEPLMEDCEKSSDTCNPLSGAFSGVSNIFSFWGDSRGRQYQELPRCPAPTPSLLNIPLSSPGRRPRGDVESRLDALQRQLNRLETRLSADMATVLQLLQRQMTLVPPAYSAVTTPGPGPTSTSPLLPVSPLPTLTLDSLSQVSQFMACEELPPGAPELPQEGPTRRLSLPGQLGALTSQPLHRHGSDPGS

Structure (SMILES) | hERG current change (%, negative = inhibition) at 1uM [%]
Cc1ccc(-n2nnnc2SCC(=O)NCC2(N3CCCCC3)CCCCC2)c(C)c1 | -201
COc1cccc(NC(=O)CSc2nnc(-c3ccoc3C)n2-c2ccccc2)c1 | -17.5
CCCCCC(=O)Nc1ccc(N2CCN(CC)CC2)c(Cl)c1 | -55.6
O=C(NC1CCCN(Cc2ccc(Cl)cc2)C1)c1c(F)cccc1F (stereo not drawn) | 17.1
COc1ccc(CNC(=O)CSc2nnc(-c3cccnc3)n2N)cc1 | 7.27
CC(C)C(NC(=O)OCc1ccccc1)C(=O)OCC(=O)NC1CC1 (stereo not drawn) | 11.3
CS(=O)(=O)O.c1ccc(-c2ccc3c(c2)c2c4n3CCN=C4CCC2)cc1 | 2.12
O=C(c1ccc(C(F)(F)F)cc1)C1CCCN(C(=O)c2csnn2)C1 (stereo not drawn) | 9.85
Clc1ccc2c(c1)C(c1ccccc1Cl)=NCc1nnc(N3CCN(CCOc4ccccc4)CC3)n1-2.O=C(O)/C=C/C(=O)O | -50.8
COc1ccc(-n2c(-c3ccc(Cl)cc3)c[n+]3c2CCCCC3)cc1.[Br-] | 8.19
Cc1ccc2c(c1)N(C(=O)CCC(=O)NCCCN1CCOCC1)CCO2 | 13.9
CCc1cccc(C)c1NC(=O)CC1Oc2ccc(C)cc2NC1=O (stereo not drawn) | 11.9
Cc1ccc(C(=O)N/C(=C\c2cccs2)C(=O)NCc2ccncc2)cc1 | -38.5
COc1ccc(C(=O)NC(=O)NC2(C(Cl)(Cl)Cl)OCCO2)cc1 | 8.1
COc1ccc(/C=C(\NC(=O)c2ccccc2)C(=O)N2CCN(C)CC2)cc1 | -75.2
CC(Oc1ccc(Cl)cc1)c1ccnc(N)n1 (stereo not drawn) | 15.5
OCCNc1c2ccccc2nc2ccccc12 | -3.35
OCCOCCn1c(C2CCCN2c2nc(-c3ccc(F)cc3)cs2)nc2cc(C(F)(F)F)ccc21 (stereo not drawn) | -73.2
O=C(N/C(=C/c1cccs1)C(=O)N1CCOCC1)c1ccco1 | 9.85
CCN1CCN(c2ccc(NC(=O)c3cccc(F)c3)cc2Cl)CC1 | -8.27
CCN(CC)C(=O)CC(c1ccc2c(c1)OCO2)c1c(O)cc(OC)cc1OC (stereo not drawn) | 5.47
O=C1N(Cc2cccnc2)C[C@@H]2C[C@@H](c3cccc(Oc4ccccc4)c3)N3CCC[C@@]123 | -4.79
COc1ccc(CCN(C)C/C=C/c2ccccc2)cc1OC | -43.3

Structure (SMILES) | hERG current change (%, negative = inhibition) at 1uM [%]
OCCC1CN(Cc2cccn2-c2ncccn2)CCN1Cc1ccccc1 (stereo not drawn) | -33.4
CC(C)Oc1ccc(C(=O)NC2CCN(Cc3ccccc3)CC2)cc1 | -21
Cc1c(O)ccc(NS(=O)(=O)c2ccccc2)c1C | 13
COc1ccc(-c2[nH]ncc2CN2CCCC(C(=O)c3cccc(OC)c3)C2)cc1 (stereo not drawn) | -29.5
COC(=O)c1ccc(C(=O)NC2CC(C)(C)Cc3c2cnn3-c2ccc(F)cc2)nc1 (stereo not drawn) | -0.769
C/C(=N/NC(=O)c1ccc(C)nc1)c1ccc2c(c1)CCCC2 | -4.02
Cc1ccccc1OCC(O)Cn1c(=N)n(Cc2ccccc2)c2ccccc21.Cl (stereo not drawn) | -48.4
COc1ccc(CCC(C)N2CCC(CO)(Cc3ccccc3)CC2)cc1 (stereo not drawn) | -31.6
CCOc1ccc(C(=S)N2CCN(C)CC2)cc1 | -84.3
O=C(c1ccco1)N1CCN(Cc2ccc(Cl)cc2)CC1 | 7.26
Cc1ccc(COC(=O)c2cc([N+](=O)[O-])ccc2N2CCOCC2)cc1 | -21
CCOC(=O)C1(Cc2ccccc2C(F)(F)F)CCN(CCCn2cccn2)CC1 | -49.2
CN(CCCNC(=O)c1cccn2c(=O)c3ccccc3nc12)Cc1ccccc1 | -75.3
CSc1ncc(Cl)c(C(=O)[O-])n1.[NH3+]CCc1ccccc1 | 0.119
OCCC1CN(Cc2cccn2-c2nccs2)CCN1Cc1ccccc1 (stereo not drawn) | -21.7
CCOC(=O)C1CCCN(Cc2nc(N)nc(Nc3ccc(C)cc3)n2)C1 (stereo not drawn) | -47.6
CSc1ccc(/C=C2\CCn3c2nc2cc(C(=O)O)ccc2c3=O)cc1 | 15.6
CSc1nc(C)c2c(n1)N(c1ccc(F)cc1)CC2 | 20.1
CC(C)Oc1cccc(C(=O)C2CCCN(Cc3cccn3-c3ccccn3)C2)c1 (stereo not drawn) | -81.7
COc1ccc(/C=N/NC(=O)c2cccc(Br)c2)cc1CN1CCOCC1 | -38.5
N#Cc1ccc(S(=O)(=O)N2CCN(CC(=O)Nc3ccccc3C(=O)NC3CC3)CC2)cc1 | -67.3
CC1C(=O)NC(=O)C1c1ccccc1 (stereo not drawn) | 13.3
COc1ccc(/C=N/NC(=O)c2ccc(Br)cc2)cc1CN1CCOCC1 | -23.8

Structure (SMILES) | hERG current change (%, negative = inhibition) at 1uM [%]
COc1ccc(Nc2nnc(SCC(=O)N3CCCC3)s2)cc1 | 7.15
CCOC(=O)C1CCN(C(=O)C2CCN(C(=O)c3ccc([N+](=O)[O-])cc3)CC2)CC1 | -28.2
Cn1c([O-])c(Cc2cccc(Cl)c2Cl)c(=O)n(C)c1=O.[NH4+] | 17.5
CCCCN(C)CCN1C(=O)C2C(C(=O)Nc3ccc(OC)cc3)C3C=CC2(O3)C1C(=O)NC1CCCCC1 (stereo not drawn) | 3.44
OCCCC1CCCCN1Cc1nc(Cc2ccccc2Cl)no1 (stereo not drawn) | -65.5
Cc1cc(N2CCN(c3ccccc3Cl)CC2)n2cc(-c3ccccc3)nc2n1 | -2.03
CCCn1c2ccccc2c2cnn(CC(=O)N3CCN(C4CCCCC4)CC3)c(=O)c21 | -68.5
CC(=O)Nc1ccc(NC(=O)C(C)Sc2n[nH]c(-c3ccc(C)cc3)n2)cc1 (stereo not drawn) | 8.42
CN1C[C@@H]2C[C@@H](c3cccn3-c3nccs3)N3CCC[C@@]23C1=O | 1.26
N=c1c(C(=O)NCc2ccc3c(c2)OCO3)cc2c(=O)n3ccccc3nc2n1Cc1cccnc1 | -51.5
CCN(CC)C(=O)C1CCN(Cc2ccc(OCc3ccccc3)cc2)CC1.O=C(O)C(=O)O | -13.3
Cc1ccc2c(c1)N(C(=O)CCC(=O)NCCCN1CCN(C)CC1)CC(C)O2 (stereo not drawn) | 8.82
COc1ccccc1NC(=O)N1CCN(c2ccc3nnc(-c4ccc(F)cc4)n3n2)CC1 | 13.5
CN1C(=O)[C@@H]2[C@H](C1=O)[C@@H]1C(=O)Nc3ccccc3C(=O)N1[C@@H]2c1ccc(Br)cc1 | -16.7
CCn1c(SCC(=O)c2cc(C)n(-c3ccc(C(=O)OC)cc3)c2C)nnc1-c1cccnc1 | 1.88
Oc1[nH]c2ccccc2c1C1=NCCCCC1 | 3.28
CC(=O)N1CCN(CC(=O)Nc2ccccc2Sc2ccc(Cl)cc2)CC1 | -58.3
Cc1[nH]c2ccccc2c1C(=O)CN1CCN(C/C=C/c2ccccc2)CC1 | -50.4
O=C(CN1CCCCCC1)Nc1ccc(Cl)cn1 | 6.51
O=C1CCN(CCc2ccccc2)CCN1[C@H](CO)c1ccccc1 | -7.26
COc1ccc(C(=O)NC2CCCc3ccccc32)cc1OC1CCN(C(C)=O)CC1 (stereo not drawn) | 3.31
O=C(O)c1cccc(N/N=C(\N=Nc2ccccc2)c2ccccc2)c1 | 16.7
CCc1nnc(NC(=O)CN2CCN(C(=O)c3ccccc3)CC2)s1 | 10.9

Structure (SMILES) | hERG current change (%, negative = inhibition) at 1uM [%]
COc1cc(CN2CCC(C)CC2)ccc1OCc1ccccc1.O=C(O)C(=O)O | -3.21
CC(C)Oc1cccc(C(=O)C2CCCN(Cc3cccn3-c3cccnc3)C2)c1 (stereo not drawn) | 12.4
CC(O)C[NH+]=c1cc(-c2ccccc2)oc2ccc(Cl)cc12.F[B-](F)(F)F (stereo not drawn) | -57
O=C(CCc1nnc(-c2ccccc2)o1)NCc1cc(F)ccc1F | 0.576
CCC(=O)OC1(c2ccccc2)C(C)CN(C)CC1C.Cl (stereo not drawn) | 8.82
Cc1nn(CC(=O)N2CCOCC2)c(=O)c2nn(-c3ccccc3)c(C)c12 | 16.5
Cc1ccc2nc3c(cc(C(N)=S)c(=N)n3CCCOC(C)C)c(=O)n2c1 | -65.1
COc1ccc(-c2ccc(S(=O)(=O)n3nc(OC(=O)c4cccs4)cc3N)cc2)cc1 | 8.64
Clc1ccc(-c2nnc(NC3=NCCCCC3)o2)cc1 | 10
O=C(CN(Cc1ccccc1)S(=O)(=O)c1ccc(Cl)cc1)NCC1CCCO1 (stereo not drawn) | 3.41
CC1CCCC(N2CCN(C(=O)c3ccc([N+](=O)[O-])cc3)CC2)C1.O=C(O)C(=O)O (stereo not drawn) | -67.3
COCCN1CCN(C(=O)C2CCC(=O)N(Cc3ccccc3F)C2)CC1 (stereo not drawn) | 9.05
CC(Sc1nnc(C2CC2)n1C1CC1)C(=O)N(C)Cc1cccc(F)c1 (stereo not drawn) | -2.8
COC(=O)c1[nH]c2ccccc2c1NC(=O)CN1CCCCCC1 | -3.6
CC(C)[C@H](NS(=O)(=O)c1ccccc1)C(=O)OCn1nnc2ccccc2c1=O | 4.31
CCOC(=O)C1CCCN(C(=O)CC(c2ccccc2)c2ccccc2)C1 (stereo not drawn) | -2.54
CSc1ccccc1-n1nnnc1SCC(=O)Nc1ccccc1C | -9.11
O=C1CC2(CCN(C(=O)c3ccc(F)cc3)CC2)Oc2ccccc21 | -42.2
COCCNC(=O)COC(=O)c1cccnc1SC | 12.8
CN1CCN(C(=O)/C(=C/c2cccs2)NC(=O)c2ccco2)CC1 | -62.1
COc1ccc(N=C2SCCCN2C)cc1.I | 15.8
